Measurements from PubChem BioAssay (Tox21).
Records with an inconclusive call do not appear. Calls of active or inactive are those of the source. Unless noted, the call rests on the fitted dose curve.

Tests used:
[1] = Nuclear factor erythroid 2-related factor 2/antioxidant responsive element (Nrf2/ARE) small molecule agonists: qHTS cell viability counter screen in human keratinocytes (AID 1919968; active means well fitted curve in the direction sought with a large enough effect in the repeat runs; an effect the other way counts as inactive or inconclusive; further: nearly all actives have a fitted effect of over 55% in size; further: potency means the concentration at half of the fitted maximal effect)
In short: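 In human HaCaT keratinocytes stably expressing an ARE-driven luciferase, compound exposure lasted 23 h at 37 C under 5% CO2. Viable cells are quantified with a protease-based fluorogenic reagent (CellTiter-Fluor) read 1 h after addition.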

[2] = Nuclear factor erythroid 2-related factor 2/antioxidant responsive element (Nrf2/ARE) small molecule agonists: luciferase reporter gene qHTS assay in human keratinocytes (AID 1919969); further: nearly all actives have a fitted effect of over 35% in size; further: potency means the concentration at half of the fitted maximal effect
[3] = target: Gonadotropin-releasing hormone receptor (Homo sapiens) (UniProt P30968); experiment: Human gonadotropin-releasing hormone receptor (GnRHR) small molecule agonists, calcium flux assay in GnRHR-HEK293 cells (AID 1920063); further: nearly all actives have a fitted effect of over 35% in size
In short: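 Intracellular calcium rise is the read-out: engineered human GnRHR HEK293 cells, dye-loaded, are exposed to DMSO-dissolved compounds and fluorescence at Ex/Em 480/540 is tracked for 3 min.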

[4] = target: KiSS-1 receptor (Homo sapiens) (UniProt Q969F8); experiment: Human kisspeptin (KISS1R) small molecule agonists, calcium flux assay in KISS1R-HEK293 cells (AID 1920064; active means well fitted curve in the direction sought with a large enough effect in the repeat runs; an effect the other way counts as inactive or inconclusive)
In short: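 Concentration-response testing used 15 concentrations in triplicate on human KISS1R-expressing HEK293 cells. Calcium-dependent fluorescence (Ex/Em 480/540) was followed kinetically for 3 min after compound transfer.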

[5] = G protein-coupled receptor (GPCR) small molecule agonists, calcium flux assay: HEK293 wild type cell line counter screen (AID 1920065)
In short: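 Fluorescence intensity signals activation. After overnight (18 h) culture and a 1 h calcium dye load at 37 C, compounds are added by pin tool and the plate read at 480/540 nm for 3 min in 1 s steps.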

[6] = p53 small molecule agonists, cell-based qHTS assay with human liver microsomes (AID 1963577)
In short: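 Compounds act here after metabolic activation: human liver microsomes and NADPH, both at 0.5 mg/mL final, were co-added to p53RE-bla cells. Incubation ran 16 h at 37 C, followed by LiveBLAzer detection.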

[7] = p53 small molecule agonists, cell-based qHTS assay with rat liver microsomes (AID 1963578)
In short: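 Read-out is beta-lactamase reporter fluorescence (LiveBLAzer, 2 h, room temperature, dark) in p53RE-bla cells treated 16 h at 37 C with compound, rat liver microsomes and NADPH, both 0.5 mg/mL final.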

[8] = p53 small molecule agonists, cell-based qHTS assay with human liver microsomes: qHTS cell viability counter screen (AID 1963579); further: nearly all actives have a fitted effect of over 45% in size; further: potency means the concentration at half of the fitted maximal effect
In short: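 Cells carrying the p53 response-element beta-lactamase reporter are treated for 16 h at 37 C with test compounds in the presence of human liver microsomes and NADPH (both 0.5 mg/mL final); ATP-based CellTiter-Glo luminescence then reports viability.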

[9] = p53 small molecule agonists, cell-based qHTS assay with rat liver microsomes: qHTS cell viability counter screen (AID 1963580); further: nearly all actives have a fitted effect of over 45% in size
In short: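 After the beta-lactamase ratio was read, CellTiter-Glo was added to the same wells and luminescence measured at 30 min; cells had been treated 16 h at 37 C with compounds, rat liver microsomes and NADPH (0.5 mg/mL final each).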

[10] = p53 small molecule agonists, cell-based qHTS assay: qHTS cell viability counter screen (AID 1963581); further: nearly all actives have a fitted effect of over 45% in size
In short: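 Luminescence from CellTiter-Glo, reflecting ATP content, serves as the cytotoxicity measure; it is taken after the 2 h reporter substrate step in HCT-116 p53RE-bla cells dosed for 16 h at 37 C.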

[11] = p53 small molecule agonists, cell-based qHTS assay (AID 1963582; active means well fitted activation curve with a large enough effect in the signal ratio in the repeat runs, not every such curve was filed as active; the % refers to the signal ratio)
In short: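 After plating, p53RE-bla cells sat 5 h in the incubator; compounds or DMSO vehicle were pinned in; a 16 h incubation at 37 C followed; FRET substrate was added and, 2 h later at RT, fluorescence was measured.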

[12] = target: Muscarinic acetylcholine receptor M1 (Homo sapiens) (UniProt P11229); experiment: Cholinergic receptor muscarinic 1 (CHRM1) small molecule antagonists, cell-based qHTS assay (AID 1963588); further: nearly all actives have a fitted effect of over 40% in size; further: potency means the concentration at half of the fitted maximal effect
In short: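 Compounds were tested at 15 concentrations in three independent runs. Dye-loaded CHRM1-CHO cells were exposed 5 min at room temperature before stimulation by acetylcholine added at 50nM. Intracellular calcium was read kinetically on FDSS for 3 min.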

[13] = target: Muscarinic acetylcholine receptor M1 (Homo sapiens) (UniProt P11229); experiment: Cholinergic receptor muscarinic 1 (CHRM1) small molecule agonists, cell-based qHTS assay (AID 1963589); further: nearly all actives have a fitted effect of over 35% in size
In short: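 Fluorescent calcium dye reports M1 activation in stably transfected CHO cells. Compounds, 15 concentrations, added after 1 h dye loading at 37 C; kinetic reading at 1 sec intervals.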

[14] = cAMP Responsive Elements (CRE) small molecule agonists, cell-based qHTS assay (AID 1963590)
In short: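 Compound exposure lasted 3 h at 37 C/5% CO2 in CRE-bla HEK 293T cells grown in assay medium with 10% dialyzed FBS and 25 mM HEPES. Reporter signal came from LiveBLAzer B/G FRET substrate, 2 h, room temperature.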

[15] = cAMP Responsive Elements (CRE) small molecule antagonists, cell-based qHTS assay (AID 1963591; active means well fitted inhibition curve with a large enough effect in the signal ratio in the repeat runs, not every such curve was filed as active; the % refers to the signal ratio)
In short: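 Stimulation used NKH477 at a final 0.25 uM for 3 h in compound-treated CRE-bla HEK293T cells, seeded 18 h beforehand. Reporter activity was measured with LiveBLAzer B/G FRET substrate after 2 h at room temperature.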

[16] = target: Beta-2 adrenergic receptor (Homo sapiens) (UniProt P07550); experiment: Adrenergic beta2 receptor (ADRB2) small molecule antagonists, cell-based qHTS assay (AID 1963592); further: series mostly up to about 92 µM; nearly all actives have a fitted effect of over 50% in size
In short: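 Assay format: CHO-ADRB2 cells, 18-20hr seeding at 37C/5% CO2, then compound plus 1nM isoproterenol agonist mix for 0.5hr RT. Homogeneous time-resolved fluorescence cAMP detection after 1hr, expressed as 665/615 nm ratio.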

[17] = target: D(2) dopamine receptor (Homo sapiens) (UniProt P14416); experiment: Dopamine D2 receptor (DRD2) small molecule agonists, cell-based qHTS assay (AID 1963594); further: nearly all actives have a fitted effect of over 35% in size
In short: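 HEK293 cells stably expressing human DRD2, pre-treated with PDE inhibitor Ro20-1724 (0.1 mM final) and compound 10 min at room temperature, then stimulated with NKH477 (200nM […]) for 30 min. cAMP read by HTRF (665/620 nm).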

[18] = target: D(2) dopamine receptor (Homo sapiens) (UniProt P14416); experiment: Dopamine D2 receptor (DRD2) small molecule antagonists, cell-based qHTS assay (AID 1963595; active means well fitted inhibition curve with a large enough effect in the signal ratio in the repeat runs, with a control signal flat; the % refers to the signal ratio)
In short: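 DRD2-HEK293; 0.1 mM Ro20-1724; cpd 10 min RT; NKH477 200 nM + quinpirole 12 nM, 30 min RT; HTRF cAMP (cAMP-d2/anti-cAMP cryptate), 665/620 nm ratio after 1 h.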

[19] = target: Beta-2 adrenergic receptor (Homo sapiens) (UniProt P07550); experiment: Adrenergic beta2 receptor (ADRB2) small molecule agonists, cell-based qHTS assay (AID 1963593);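 further: CHO cells stably overexpressing human ADRB2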
In short: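 CHO cells stably over-expressing ADRB2 were plated overnight at 37C, then dosed with compounds plus a stimulation mix containing 100uM IBMX and 25uM Ro-20-1724 for 0.5hr at room temperature. cAMP was measured by HTRF competition, 1hr.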

[20] = target: 5-hydroxytryptamine receptor 2A (Homo sapiens) (UniProt P28223); experiment: 5-hydroxytryptamine receptor 2A (HTR2A) small molecule agonists, cell-based qHTS assay (AID 1963587); further: nearly all actives have a fitted effect of over 30% in size
In short: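 CHO cells stably expressing human HTR2A, plated 18 h, loaded with calcium dye 1 h at 37 C. Agonist mode: compounds added and intracellular calcium fluorescence recorded kinetically for 2 min at 1 sec intervals.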

Measured: Potency

Sequence of D(2) dopamine receptor (Homo sapiens) (P14416 whole entry, looked up): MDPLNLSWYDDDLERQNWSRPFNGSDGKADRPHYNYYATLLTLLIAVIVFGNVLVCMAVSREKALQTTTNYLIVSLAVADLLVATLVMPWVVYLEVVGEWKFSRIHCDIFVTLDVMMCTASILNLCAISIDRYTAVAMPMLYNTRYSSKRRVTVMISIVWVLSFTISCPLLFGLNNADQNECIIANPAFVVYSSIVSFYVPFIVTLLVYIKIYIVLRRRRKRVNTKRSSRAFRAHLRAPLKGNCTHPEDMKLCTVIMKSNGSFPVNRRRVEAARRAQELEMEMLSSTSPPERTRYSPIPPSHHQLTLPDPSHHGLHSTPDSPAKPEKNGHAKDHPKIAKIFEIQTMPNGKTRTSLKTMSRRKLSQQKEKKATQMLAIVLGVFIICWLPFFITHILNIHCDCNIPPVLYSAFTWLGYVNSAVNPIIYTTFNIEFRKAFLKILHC
Sequence of 5-hydroxytryptamine receptor 2A (Homo sapiens) (P28223 whole entry, looked up): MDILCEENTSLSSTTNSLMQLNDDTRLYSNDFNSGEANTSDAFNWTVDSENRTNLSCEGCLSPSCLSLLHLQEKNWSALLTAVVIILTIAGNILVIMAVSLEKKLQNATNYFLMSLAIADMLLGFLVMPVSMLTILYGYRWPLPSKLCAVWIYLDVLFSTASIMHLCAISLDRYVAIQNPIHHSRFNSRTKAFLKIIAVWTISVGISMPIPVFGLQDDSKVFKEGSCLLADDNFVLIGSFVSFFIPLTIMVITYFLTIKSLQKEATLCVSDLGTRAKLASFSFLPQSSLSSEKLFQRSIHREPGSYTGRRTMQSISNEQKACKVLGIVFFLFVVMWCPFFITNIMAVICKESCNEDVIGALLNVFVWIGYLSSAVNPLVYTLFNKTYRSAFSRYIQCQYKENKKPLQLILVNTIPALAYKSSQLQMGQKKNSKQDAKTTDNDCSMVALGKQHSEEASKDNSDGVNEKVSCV
Sequence of Beta-2 adrenergic receptor (Homo sapiens) (P07550 whole entry, looked up): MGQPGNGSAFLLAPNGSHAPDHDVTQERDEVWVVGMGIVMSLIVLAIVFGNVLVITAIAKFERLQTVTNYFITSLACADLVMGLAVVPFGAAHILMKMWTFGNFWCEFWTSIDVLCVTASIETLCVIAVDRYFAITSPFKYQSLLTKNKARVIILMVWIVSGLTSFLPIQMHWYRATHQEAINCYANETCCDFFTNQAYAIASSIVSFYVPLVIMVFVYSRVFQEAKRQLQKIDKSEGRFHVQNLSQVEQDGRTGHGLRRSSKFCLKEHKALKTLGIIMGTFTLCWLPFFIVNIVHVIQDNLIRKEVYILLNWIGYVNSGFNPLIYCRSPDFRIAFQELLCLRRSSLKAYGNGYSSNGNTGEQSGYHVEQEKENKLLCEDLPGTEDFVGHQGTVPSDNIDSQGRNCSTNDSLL
Sequence of Muscarinic acetylcholine receptor M1 (Homo sapiens) (P11229 whole entry, looked up): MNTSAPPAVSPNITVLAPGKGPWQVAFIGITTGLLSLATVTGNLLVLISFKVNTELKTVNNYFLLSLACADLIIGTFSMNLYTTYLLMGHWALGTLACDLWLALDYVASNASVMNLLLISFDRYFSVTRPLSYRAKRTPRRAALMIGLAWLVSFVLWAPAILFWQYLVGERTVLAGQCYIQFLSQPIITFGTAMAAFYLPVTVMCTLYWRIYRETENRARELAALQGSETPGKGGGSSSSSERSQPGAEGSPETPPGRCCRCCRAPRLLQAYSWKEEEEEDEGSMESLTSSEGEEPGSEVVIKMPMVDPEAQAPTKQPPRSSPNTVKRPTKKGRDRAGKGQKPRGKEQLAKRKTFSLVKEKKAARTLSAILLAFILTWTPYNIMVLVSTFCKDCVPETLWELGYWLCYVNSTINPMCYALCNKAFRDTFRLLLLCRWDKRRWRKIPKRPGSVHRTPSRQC
Sequence of Gonadotropin-releasing hormone receptor (Homo sapiens) (P30968 whole entry, looked up): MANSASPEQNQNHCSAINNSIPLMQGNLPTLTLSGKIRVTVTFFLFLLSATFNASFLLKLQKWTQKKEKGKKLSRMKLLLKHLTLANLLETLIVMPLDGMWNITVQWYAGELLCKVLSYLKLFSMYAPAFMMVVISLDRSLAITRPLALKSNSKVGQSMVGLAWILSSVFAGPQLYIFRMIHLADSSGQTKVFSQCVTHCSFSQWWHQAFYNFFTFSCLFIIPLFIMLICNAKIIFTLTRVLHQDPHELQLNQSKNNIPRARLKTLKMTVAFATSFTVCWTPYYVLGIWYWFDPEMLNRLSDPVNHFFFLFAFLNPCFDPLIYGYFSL
Sequence of KiSS-1 receptor (Homo sapiens) (Q969F8 whole entry, looked up): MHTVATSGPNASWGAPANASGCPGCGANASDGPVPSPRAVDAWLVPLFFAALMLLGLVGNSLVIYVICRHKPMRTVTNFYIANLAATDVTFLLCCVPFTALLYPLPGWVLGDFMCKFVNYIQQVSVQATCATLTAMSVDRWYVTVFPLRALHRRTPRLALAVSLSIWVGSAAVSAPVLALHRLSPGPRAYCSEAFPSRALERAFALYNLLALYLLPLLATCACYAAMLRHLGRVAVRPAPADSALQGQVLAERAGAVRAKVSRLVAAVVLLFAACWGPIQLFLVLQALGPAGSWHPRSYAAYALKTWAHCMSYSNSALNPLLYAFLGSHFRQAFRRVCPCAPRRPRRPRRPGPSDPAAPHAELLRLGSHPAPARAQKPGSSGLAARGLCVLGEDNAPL

COc1cccc([C@H](O)C2CCN(CCc3ccc(F)cc3)CC2)c1OC
not listed: [19] | [20]
inactive: all other assays above

CC(C)(O)c1ccccc1CC[C@@H](SCC1(CC(=O)O)CC1)c1cccc(/C=C/c2ccc3ccc(Cl)cc3n2)c1
not listed: [12] | [13] | [17] | [18] | [19] | [20]
inactive: all other assays above

CN(C)CCC[C@@]1(c2ccc(F)cc2)OCc2cc(C#N)ccc21
not listed: [12] | [13] | [20]
inactive: all other assays above

Cc1c(F)cc2c(=O)c(C(=O)O)cn3c2c1CCC3C (stereo unspecified)
not listed: [14] | [15] | [20]
inactive: all other assays above

CN1Cc2cc(C(=O)N3CCC(C4CCNCC4)CC3)ccc2N[C@@H](CC(=O)O)C1=O
active: [12] 1.63 µM
not listed: [20]
inactive: all other assays above

CCCCCCCCCCCCCCCCOS(=O)(=O)O
not listed: [19] | [20]
inactive: all other assays above

CC1(c2ccccc2)OC(C(=O)O)=CC1=O (stereo unspecified)
not listed: [13]
inactive: all other assays above

O=C(O)c1cc(O)c2ccccc2c1O
active: [1] 6.11 µM | [2] 1.72 µM | [8] 8.14 µM
not listed: [11] | [14] | [18] | [19]
inactive: all other assays above

OCCSc1ccccc1
not listed: [11] | [15] | [16] | [18]
inactive: all other assays above

On1nnc2ccccc21
not listed: [11] | [18] | [19]
inactive: all other assays above
